Source: PubChem BioAssay
Unmarked numbers belong to inactive results. For part of these data: Results with a measured potency or affinity are listed apart. Active and inactive are the calls of the source. Unless noted, the rule behind the calls is not given here.

Key:
[1] = antimalarial activity against Dd2 strain (AID 2302;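 active = growth inhibition above 50% at the single 2 µM test dose, taken to imply half-maximal potency below 2 µM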;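 note: 0% = DMSO untreated growth and 100% = chloroquine plus artemisinin killed control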); conditions: P. falciparum Dd2 in RBCs, LDH growth readout, 72 h; at 2 µM; active compounds read high
[2] = HepG2 cytotoxicity, primary screen, cytotoxicity control for P. falciparum antimalarial project, cell-based, ATP luminescence (AID 2303;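 active = inhibition above 50%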;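 note: 0% = DMSO wells and 100% = digitonin-killed cells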); conditions: HepG2 viability, 24-48 h, at 10 µM, active compounds read high
[3] = molecular target: L-lactate dehydrogenase (Plasmodium falciparum (isolate CDC / Honduras)) (UniProt Q27743); assay: PfLDH activity inhibition – cell lysate, 3D7 strain, counter-screen for P. falciparum growth inhibition project (AID 2304);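 note: 0% = vehicle and 100% = reference inhibitor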; conditions: P. falciparum 3D7 crude extract, LDH APAD/NBT absorbance; at 2 µM; active compounds read high
Sequence of L-lactate dehydrogenase (Plasmodium falciparum (isolate CDC / Honduras)) (Q27743 whole entry, looked up): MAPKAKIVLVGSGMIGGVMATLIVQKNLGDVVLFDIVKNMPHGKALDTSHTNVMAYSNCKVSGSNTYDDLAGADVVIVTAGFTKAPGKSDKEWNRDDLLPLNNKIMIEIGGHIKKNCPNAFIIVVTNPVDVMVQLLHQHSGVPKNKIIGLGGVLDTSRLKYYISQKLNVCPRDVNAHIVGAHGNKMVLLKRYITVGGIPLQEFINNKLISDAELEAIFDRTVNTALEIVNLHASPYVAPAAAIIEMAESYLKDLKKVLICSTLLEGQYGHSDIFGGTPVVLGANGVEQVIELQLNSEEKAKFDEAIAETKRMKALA

[4] = inhibition of 3D7 malaria parasite growth – strain 3D7 (AID 2306);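 note: 0% = DMSO wells and 100% = chloroquine plus artemisinin control wells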; conditions: P. falciparum 3D7 erythrocytic growth, LDH absorbance, 72 h; at 2 µM; active compounds read high
[5] = molecular target: Calcium-dependent protein kinase 1 (Plasmodium falciparum (isolate 3D7)) (UniProt P62344); assay: PfCDPK1 kinase inhibitors, biochemical, TCAMS library (AID 1159585; cut-off not given, nearly all actives have IC50 up to about 0.98 µM;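 note: inhibitors leave more ATP so luminescence rises with inhibition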); conditions: recombinant PfCDPK1, Kinase-Glo ATP depletion luminescence
Sequence of Calcium-dependent protein kinase 1 (Plasmodium falciparum (isolate 3D7)) (P62344 whole entry, looked up): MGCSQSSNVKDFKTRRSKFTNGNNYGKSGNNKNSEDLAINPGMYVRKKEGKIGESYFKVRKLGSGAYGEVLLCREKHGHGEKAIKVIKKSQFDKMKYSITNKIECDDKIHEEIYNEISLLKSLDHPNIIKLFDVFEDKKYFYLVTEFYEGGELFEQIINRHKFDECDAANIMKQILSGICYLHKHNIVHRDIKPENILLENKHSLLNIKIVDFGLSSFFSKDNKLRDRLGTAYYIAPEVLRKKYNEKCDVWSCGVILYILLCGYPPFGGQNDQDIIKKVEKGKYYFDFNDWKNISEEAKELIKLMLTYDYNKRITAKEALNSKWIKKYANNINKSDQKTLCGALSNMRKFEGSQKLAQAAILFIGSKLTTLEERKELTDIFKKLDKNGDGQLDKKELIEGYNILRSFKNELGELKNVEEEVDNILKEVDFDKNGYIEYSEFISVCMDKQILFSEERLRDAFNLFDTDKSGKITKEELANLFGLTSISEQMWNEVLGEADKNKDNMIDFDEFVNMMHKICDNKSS

[6] = molecular target: Plasmodium falciparum protein kinase 6 (PK6, PF3D7_1337100) (UniProt Q8IDW1); assay: PfPK6 kinase inhibitors, biochemical, TCAMS library (AID 1159586); conditions: recombinant PfPK6, Kinase-Glo ATP depletion luminescence
Sequence of Plasmodium falciparum protein kinase 6 (PK6, PF3D7_1337100) (Q8IDW1 1-305): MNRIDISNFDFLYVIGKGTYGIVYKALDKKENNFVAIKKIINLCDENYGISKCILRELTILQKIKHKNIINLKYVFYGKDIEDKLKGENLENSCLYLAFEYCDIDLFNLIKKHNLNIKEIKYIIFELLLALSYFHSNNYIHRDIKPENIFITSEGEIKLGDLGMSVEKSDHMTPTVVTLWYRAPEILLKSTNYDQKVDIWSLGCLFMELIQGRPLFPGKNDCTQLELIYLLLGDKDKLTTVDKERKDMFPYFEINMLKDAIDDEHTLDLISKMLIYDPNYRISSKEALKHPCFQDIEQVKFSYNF

[7] = molecular target: Protein kinase 7 (PK7), Plasmodium falciparum 3D7 (PF3D7_0213400) (UniProt Q7YTF7); assay: inhibition of Plasmodium PK7 catalytic activity – biochemical, TCAMS antimalarial set, Kinase-Glo luminescence (AID 1159587); conditions: recombinant PfPK7, Kinase-Glo ATP depletion luminescence
Sequence of Protein kinase 7 (PK7), Plasmodium falciparum 3D7 (PF3D7_0213400) (Q7YTF7 1-343): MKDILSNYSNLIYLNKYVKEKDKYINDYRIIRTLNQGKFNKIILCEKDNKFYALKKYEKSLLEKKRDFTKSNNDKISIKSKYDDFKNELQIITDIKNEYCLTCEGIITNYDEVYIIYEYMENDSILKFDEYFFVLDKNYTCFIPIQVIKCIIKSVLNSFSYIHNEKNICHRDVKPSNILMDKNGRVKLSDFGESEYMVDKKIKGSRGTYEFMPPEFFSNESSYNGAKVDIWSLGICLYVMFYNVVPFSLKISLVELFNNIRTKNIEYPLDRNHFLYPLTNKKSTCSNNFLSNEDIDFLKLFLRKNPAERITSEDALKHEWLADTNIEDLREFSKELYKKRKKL

[8] = molecular target: Calcium-dependent protein kinase 4 (Plasmodium falciparum (isolate 3D7)) (UniProt Q8IBS5); assay: PfCDPK4 kinase inhibitors, biochemical, TCAMS library (AID 1159588; cut-off not given, nearly all actives have IC50 up to about 0.91 µM); conditions: recombinant PfCDPK4, Kinase-Glo ATP depletion luminescence
Sequence of Calcium-dependent protein kinase 4 (Plasmodium falciparum (isolate 3D7)) (Q8IBS5 whole entry, looked up): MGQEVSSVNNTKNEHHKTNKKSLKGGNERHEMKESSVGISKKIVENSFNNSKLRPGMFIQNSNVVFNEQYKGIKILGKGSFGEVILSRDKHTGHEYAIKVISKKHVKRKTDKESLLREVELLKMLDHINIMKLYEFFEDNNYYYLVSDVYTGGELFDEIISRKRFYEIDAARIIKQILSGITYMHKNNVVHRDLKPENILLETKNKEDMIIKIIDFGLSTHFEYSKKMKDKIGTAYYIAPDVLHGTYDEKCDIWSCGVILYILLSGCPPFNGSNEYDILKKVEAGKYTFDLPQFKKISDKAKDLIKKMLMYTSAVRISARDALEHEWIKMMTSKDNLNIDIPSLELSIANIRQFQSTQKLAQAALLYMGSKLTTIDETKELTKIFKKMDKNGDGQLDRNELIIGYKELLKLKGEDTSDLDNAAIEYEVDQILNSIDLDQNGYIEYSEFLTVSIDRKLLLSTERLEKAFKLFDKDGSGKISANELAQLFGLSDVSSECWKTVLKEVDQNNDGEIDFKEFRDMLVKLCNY

SMILES	growth inhibition [1]	inhibition [2]	inhibition [3] [%]	growth inhibition [4]	outcome [5]	outcome [6]	outcome [7]	outcome [8]
CCN(CC)S(=O)(=O)n1ncc2c3c(N)nc(N)nc3ccc21	16%	67% (active)	3	93% (active)	inactive	inactive	inactive	inactive
O=C(/C=C/c1ccc(Cl)c(Cl)c1)NCCCCCN1CCC(CCNC(=O)c2snnc2-c2ccccc2)CC1	1%	54% (active)	-2	89% (active)	inactive	inactive	inactive	inactive
O=[N+]([O-])c1ccc(C(O)P(=O)(c2ccccc2)c2ccccc2)cc1 (stereo not drawn)	1%	1%	0	98% (active)	inactive	inactive	inactive	inactive
O=C(Nc1ccsc1C(=O)NC1CCCCC1)c1ccc(F)cc1	11%	3%	6	86% (active)	inactive	inactive	inactive	inactive
COc1ccc(-c2nc(NC(=O)CS(=O)(=O)c3ccc(C)cc3)sc2C)cc1	94% (active)	56% (active)	2	101% (active)	inactive	inactive	inactive	inactive
O=C(Nc1ccc(OC2CCN(Cc3ccsc3)C2)c(Cl)c1)c1ccco1 (stereo not drawn)	96% (active)	-6%	-5	93% (active)	inactive	inactive	inactive	inactive
COc1ccc2ccccc2c1CCCCN1CCN(CC(c2ccc(F)cc2)N2CCN(C(C)C)CC2)CC1 (stereo not drawn)	83% (active)	92% (active)	2	100% (active)	inactive	inactive	inactive	inactive
O=C1CSc2ccc(CNC3CCN(CCc4c(F)cnc5ccc(F)cc45)CC3)nc2N1	16%	13%	1	97% (active)	inactive	inactive	inactive	inactive
c1ccc(-c2cc3cccc(-c4nc5ccncc5[nH]4)c3o2)cc1	95% (active)	37%	-6	100% (active)	inactive	inactive	inactive	inactive
CC(C)c1ccc(NC(=O)Nc2ccc(Cn3ncc(N4CCCNCC4)c(Cl)c3=O)cc2)cc1	27%	11%	2	85% (active)	inactive	inactive	inactive	inactive
CC(C)c1cc2c(ccc3nc(N)nc(N)c32)[nH]1	4%	49%	2	93% (active)	inactive	inactive	inactive	inactive
C[C@H](NC(=O)c1c(OC2CN(C(c3ccccc3)c3ccccc3)C2)c(-c2ccccc2)nc2ccccc12)C1CCCCC1	74% (active)	0%	2	92% (active)	inactive	inactive	inactive	inactive
Fc1cc(Cl)ccc1Nc1ccnc2cc(-c3ccc(CN4CCCCC4)o3)ccc12	99% (active)	16%	-1	100% (active)	inactive	inactive	inactive	inactive
O=C(NCC1CCN(Cc2cccc(C(F)(F)F)c2)C1)c1cc(-c2cccc(F)c2)cs1 (stereo not drawn)	5%	19%	-3	87% (active)	inactive	inactive	inactive	inactive
COc1ccc(NC(=O)Nc2ccc(Nc3nc(C)cc(N4CCCC4)n3)cc2)cc1	100% (active)	14%	-2	101% (active)	inactive	inactive	inactive	inactive
Cc1noc(C)c1-c1ccc2c(Nc3cccc4c3-c3ccccc3C4=O)c(C(=O)NCc3ccccc3I)cnc2c1	99% (active)	27%	2	99% (active)	inactive	inactive	inactive	inactive
O=C(Nc1cccc(CN2CCN(C(=O)c3ccccc3)CC2)c1)c1cccs1	97% (active)	15%	1	95% (active)	inactive	inactive	inactive	inactive
NC1=NC(c2ccccc2)(c2ccccc2)C(=O)N1CCCCc1ccccn1	56% (active)	10%	-4	94% (active)	inactive	inactive	inactive	inactive
O=C(Nc1ccc(Cl)cc1)Nc1ccc(Cn2ncc(N3CCCNCC3)c(Cl)c2=O)cc1	11%	49%	1	85% (active)	inactive	inactive	inactive	inactive
O=C(Nc1ccc(-c2nc3ccccc3[nH]2)cc1)c1cccc(S(=O)(=O)N2CCOCC2)c1	43%	6%	-5	89% (active)	inactive	inactive	inactive	inactive
CCN(CCCN1CCCCC1)c1cc(C)nc(Nc2ccc(C)c(F)c2)n1	92% (active)	20%	-5	102% (active)	inactive	inactive	inactive	inactive
